For this assay, the system named is VDR:RXRa (NR concentration 270 nM, RXRa partner concentration 90 nM). The assay can be described thus: PBM binding z-score (relative to random genomic background probes); higher = stronger binding; sequences stand for … in GC…GCGATTGACAGCGTAGAATGAAGG
On the procedure:
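Protein-binding microarray (Agilent 4x180K custom design, double-stranded 60-nt probes: 5' GC cap, 34-nt variable region, 24-nt constant primer region; full probe sequence given). Purified or IVT nuclear receptor:RXRα heterodimers (3:1 NR:RXRα, mostly 270:90 nM) or homodimers were incubated for 1 h in PBS with 2% milk and no ligand, then detected with Alexa488 antibodies. Fluorescence from o1-orientation probes (~5 replicates averaged) was converted to z-scores against 500 random hg19 background probes. Variable regions are seed direct-repeat (DR0–DR5) sites, all their single-nucleotide variants and half-site ablations.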
For CTCGAAAGATCGTGCTCAGGTGAGTATACCAAAC, the PBM binding z-score is -0.291. Sequence ATATGTAGGTTATCGGGTCCTTCAGTTTGCGCAT returned a PBM binding z-score of 3.81. Take TCTCGGAGGAGACGAAAGGTCAGAGCTCGACATC: the PBM binding z-score worked out at 1.87. Sequence CCTTACGGGTCACTTCAGGTTATAGCATCGGAGT came in with a PBM binding z-score of 4.22. In the case of GCAGACAGGTGACACGCAGGTAACTCAGGGTGGC, the PBM binding z-score was -0.517. Take ACTAGCAAGCCAAGTTTGGGTCACTCAAACAAAG: the PBM binding z-score was found to be 0.188. The sequence AAAGACAGGTGATGAAGGTAACTCAGGCTATCAT showed a PBM binding z-score of 0.521. Under TAGCCTAGGTCATGCGGGCCGGTATAGTGTCGGC stands 2.22. Sequence CGTCAAAGTTCAAGTAAGGTAACGTAAAGCACGC yielded a PBM binding z-score of 4.46. Turning to TCGAGTAGGTTACCAATGGGGCGTTCAGCTTTCT, the PBM binding z-score was -0.111. TAGCCTAGGTCAGATCGGGCCGGTATACGCTATA yielded a PBM binding z-score of 0.236. Under CTCGAAAGGCCGGTTGAGGTGAGTATACGGATAA stands -0.304; under TCTATTAGTTGATTAGGGCAACAGAAACAGCGGA, 0.574.

For the sequence TCTGCTAGGTCAACTATGGTCAGCTAATCTGCTA, the PBM binding z-score was 2.12. For CCTTACGGGTCACTCCAGGTTATAGGATCGGAGT the value was 4.34; for CCTTTTAGTTGACCATAAGGGCAACCGAAGCTCG, 1.28; for TCGAGTAGGATACCAATGGGGCATTCAGCTTTCT, -0.497. TCAGACAGGTGAAGGAAACTCAGGTACGCAGTCG came in with a PBM binding z-score of 0.447.

Sequence ACTAGCTGGTCAGCTGAGGTCACACACAATTCGG yielded a PBM binding z-score of 4.56.

In turn, ACTAGCAGGCCAAGGGTCACCCAAGATTAGTCCG had a PBM binding z-score of 3.3. The sequence TGAATGAGTTTATAAGATCAGGGAACGTTGCAAA showed a PBM binding z-score of 1.26.

Take TCTTGTAGCTCAATAGAGGTTAAGAAAGTGCGCT: the PBM binding z-score is 1.32. In turn, CAAACTAGGTCAAAGGTCAAAGTGGAGCCAACCA registered a PBM binding z-score of 6.72. Under TTACTAAGGTGAAGGTCGTTGATCCCTCTGTAGA stands 1.73. Under TCTGCTAGGTCTGTTGGTCAGCTAACGAGCTGCC stands -0.568; under CCTACTGGGCCAGGGTCATTGATCAGTCAAAGCA, 3.14.

For the sequence GGAACGAGGGCATTCGAGTTGAAAGCATGGCGAT, the PBM binding z-score was determined as 3.59. In the case of GGGACTGGGGCATCAGCAGGTTACCATAACTTAA, the PBM binding z-score is 0.674.

CCTTACGGGTCACTCCAGGTTATCGCATCGGAGT came in with a PBM binding z-score of 4.2. Sequence ATATGTGGGTTAAGGGTCATTCAGGTTGGTTCGC had a PBM binding z-score of 5.79. As to CTCGAAAGGTCGGATGAGGTGAGTATACGGATAA, the PBM binding z-score was 2.74. Sequence ACTTACGGGTCAACGAGGTAATAGCACGCGTATA showed a PBM binding z-score of 6.51. CGAACTAGGTCATTGTCAGGACAGTGAATAGTAA yielded a PBM binding z-score of 2.52.

In the case of GCGCCTGGGGCATCAGCAGGTTACCATAACTTAA, the PBM binding z-score was -0.28. GCGACTGGGGCAAAGCAGGTTACCTTAAGGTTGG came in with a PBM binding z-score of 0.0193.

On to ACTATTAGTGGAGACGAGGGCAACCGATAGGTTG, for which the PBM binding z-score came to 0.101. With CAGCCTAGGTAAGGGCCAGTATAGGAGGAACGTT, the PBM binding z-score is -0.84. Regarding TCTAGTTGGTCAAAGCTCACACACTCGAAATGCG, the PBM binding z-score is 0.632. The sequence CCTACTGGGGCAAGGTTACCATAACGCACAGCCA gave a PBM binding z-score of 0.252. AGAATGAGGTTACCAAAGATCAGGGACACGCTTG came in with a PBM binding z-score of 1.54.

The values are drawn from the supplement of paper PMC6555819.
